In the library only some 2.9% were active in any assay of this set; here they are far more common.
ATXN viability: viability counter-screen for ATXN expression inhibitors. AID 651635. Potency, µM (doses to about 56.7 µM), hits mostly cytotoxic. S2 cells (HEK-293 line with an ATXN2-luciferase reporter) viability, CellTiter-Fluor protease fluorescence, 24 h. actives 0.49% (n = 400,000); further: nearly all actives have a fitted effect of over 40% in size
Nrf2 block: inhibitors of Nrf2 signaling | A549 ARE-Fluc reporter, luciferase luminescence, 18-24 h | Potency, µM (doses to about 46 µM), usual class: inhibitors | actives 2.1% (n = 360,000) | AID 504444; further: nearly all actives have a fitted effect of over 60% in size
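Concentration-response testing used A549 ARE_Fluc cells at 5000 cells/well. Following an 18-24 h compound incubation, viability was read by fluorescence (Ex 405/Em 525) and luciferase output by luminescence.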
ATXN2 expr inh: ATXN2 expression inhibition; HEK-293 ATXN2-luciferase reporter, luminescence, 24 h; Potency, µM (highest dose often 57 µM), actives largely listed as inhibitors; actives 0.72% (n = 360,000); AID 1745845; further: nearly all actives have a fitted effect of over 55% in size
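qHTS (up to 57 uM final) was run with 24 h compound exposure of reporter cells at 37 °C. Each well was multiplexed: SteadyGlo luminescence measured ATXN2-luciferase expression after a fluorogenic Gly-Phe-AFC viability readout (25 uM final).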
A549 tox-1: A549 cytotoxicity, counter-screen for Nrf2 inhibitors; Potency, µM (highest dose often 46 µM), actives largely listed as inhibitors; A549 ARE-Fluc cells, CellTiter-Fluor viability, 18-24 h; actives 0.16% (n = 390,000)
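Cytotoxicity counterscreen: CellTiter-Fluor fluorescence was measured in A549 ARE_Fluc cells after 18-24 h of compound exposure in a concentration series. The subsequent BugLite luminescent read reports ARE-luciferase activity.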
Nrf2 ARE act: activates Nrf2 signaling; AREc32 ARE-luciferase reporter (MCF7-derived line), luminescence, 24 h; Potency, µM (titrated, usually from 46.1 µM), hits mostly activators; actives 0.31% (n = 410,000); AID 624171; further: nearly all actives have a fitted effect of over 65% in size
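Luminescent ARE reporter assay in AREc32_Fluc cells: overnight plating at 37 deg C, 24 hr compound incubation, Steady-Glo added, 30 min RT before reading.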
FLuc counter 3: counter-screen for Nrf2 inhibitors: firefly luciferase enzyme inhibition. shares compounds with Nrf2 block. purified firefly luciferase, luminescence inhibition. Potency, µM (titrated, usually from 57.5 µM), actives largely listed as inhibitors. actives 4% (n = 1,400). AID 720522; further: nearly all actives have a fitted effect of over 65% in size
Target sequence (P08659 whole entry, looked up): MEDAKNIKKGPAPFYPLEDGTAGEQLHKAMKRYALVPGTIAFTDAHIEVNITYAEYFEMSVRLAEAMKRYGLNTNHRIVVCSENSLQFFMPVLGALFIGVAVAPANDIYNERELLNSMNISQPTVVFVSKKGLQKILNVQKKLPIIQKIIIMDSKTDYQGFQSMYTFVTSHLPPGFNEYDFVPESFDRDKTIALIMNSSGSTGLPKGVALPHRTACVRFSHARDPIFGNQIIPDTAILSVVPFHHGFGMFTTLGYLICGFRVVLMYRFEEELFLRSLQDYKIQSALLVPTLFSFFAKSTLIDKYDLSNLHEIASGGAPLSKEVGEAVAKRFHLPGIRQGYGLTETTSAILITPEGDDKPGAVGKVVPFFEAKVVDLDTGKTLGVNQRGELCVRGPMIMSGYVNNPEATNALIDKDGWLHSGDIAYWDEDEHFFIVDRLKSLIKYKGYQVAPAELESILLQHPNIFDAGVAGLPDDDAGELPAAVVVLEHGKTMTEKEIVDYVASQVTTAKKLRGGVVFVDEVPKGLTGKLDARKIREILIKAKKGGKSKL
A549 tox-2: counter-screen for Nrf2 inhibitors: cytotoxicity in A549 ARE cells. shares compounds with Nrf2 block. A549 ARE-Fluc cells, cytotoxicity counterscreen. Potency, µM (titrated, usually from 46.1 µM), actives largely listed as inhibitors. actives 2% (n = 1,400). AID 720523;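 further: cells exposed to compounds for 18 to 24 hours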
Nrf2 ARE inh: Nrf2 inhibition confirmed, A549 ARE-luciferase | shares compounds with Nrf2 block | A549 ARE-firefly luciferase reporter, luminescence | Potency, µM (top dose mostly 46.1 µM), hits mostly inhibitors | actives 74% (n = 1,400) | AID 720524; further: nearly all actives have a fitted effect of over 65% in size
Hits are given with their value; 0 = inactive; ? = inconclusive; - = no result given; [ ] = dose if it differs, or a comment. The call rests on the fitted dose curve; in most records, active means well fitted curve in the direction sought with a large enough effect; inconclusive means small, poorly fitted or top-dose-only effect, or another doubt; inactive means no such curve, though single readings can be large; an effect the other way counts as inactive or inconclusive.

SMILES	ATXN viability	Nrf2 block	ATXN2 expr inh	A549 tox-1	Nrf2 ARE act	others
CCN(CC)S(=O)(=O)c1ccc(NC(=O)c2ccc3c(=O)n4c(nc3c2)CCCCC4)cc1	-	9.2µM	22µM	?	0	FLuc counter 3=0;A549 tox-2=0;Nrf2 ARE inh=8.2µM
Cc1ncc2c(c1CNC(=O)c1cncs1)CCN(C(=O)c1ccc(C(C)(C)C)cc1)C2	0	-	-	-	-
COc1ccc(/C=N/NC(=O)c2nc(-c3ccccc3)n(-c3ccccc3)n2)cc1	0	0	0	0	0
C[C@@H]1CN([C@@H](C)CO)C(=O)c2cc(NC(=O)Nc3ccc(F)cc3)ccc2O[C@@H]1CN(C)Cc1ccc(Oc2ccccc2)cc1	25µM	?	0	?	0
Nc1ncnc2oc(-c3ccoc3)c(-c3ccco3)c12	-	?	-	0	-
Cc1ccc(-c2ccc(=O)n(CC(=O)NCCc3ccc(Cl)cc3)n2)cc1	-	-	-	0	0
O=C(Nc1nc(-c2cc3ccccc3o2)cs1)c1ccc(S(=O)(=O)N2CCCC2)cc1	0	4.1µM	?	0	0	FLuc counter 3=0;A549 tox-2=0;Nrf2 ARE inh=5.2µM
COc1cc(S(=O)(=O)NCc2ccncc2)ccc1Br	0	3.3µM	0	0	0	FLuc counter 3=0;A549 tox-2=0;Nrf2 ARE inh=3.7µM
CC[n+]1c(/C=C/N(C)c2ccccc2)oc2ccc(F)cc21	0	6.5µM	?	0	0	FLuc counter 3=0;A549 tox-2=0;Nrf2 ARE inh=5.8µM
COc1cc(OC)c(NC(=O)c2cc3ccccc3cc2O)cc1Cl	0	26µM	?	0	0
Cc1cc(C)nc(SCC(=O)Nc2ccnc3ccccc23)n1	0	1.2µM	0	?	0	FLuc counter 3=0;A549 tox-2=0;Nrf2 ARE inh=0
COc1ccc(-n2c(CCNC(=O)c3ccccc3C(F)(F)F)nnc2SC)cc1	0	-	-	-	-
Cc1ccc(NS(=O)(=O)c2ccc(F)cc2)cc1C	-	0	-	0	-
O=C(NCCn1cc(SCc2ccccc2)c2ccccc21)c1cccs1	?	?	?	0	0
NS(=O)(=O)c1ccc(CCNc2ncnc3sccc23)cc1	0	1.6µM	?	0	0	FLuc counter 3=0;A549 tox-2=0;Nrf2 ARE inh=?
COC(=O)c1[nH]c2ccc(C)cc2c1NC(=O)CN1CCN(c2ccc(F)cc2)CC1	?	8.9µM	0	?	0	FLuc counter 3=0;A549 tox-2=0;Nrf2 ARE inh=8.2µM
CCC(C(=O)NCc1cccc(C)c1)n1nc(C)c2c(C)n(-c3ccccc3)nc2c1=O (stereo unspecified)	-	21µM	-	0	0
O=C(COc1ccc(C(=O)O)cc1)Nc1cccc(C(F)(F)F)c1	0	0	0[11.3 µM]	0	0
COc1cc(NC(=O)C(OC(=O)CNC(=O)c2ccccc2)c2ccccc2)c(OC)cc1Cl (stereo unspecified)	-	0	-	0	-
O=C(CCS(=O)(=O)c1ccccc1)Nc1nnc(C(F)(F)F)s1	0	0	0	?	?
CCOC(=O)c1ccc(NC(=O)C2=C(C)C(=O)OC23CCN(C(C)=O)CC3)cc1	-	0	-	0	0
CCCCCCCn1c2c(c(=N)c3c1CCC3)CCCC2	?	0.52µM	1.9µM	?	0	FLuc counter 3=0;A549 tox-2=0;Nrf2 ARE inh=1.8µM
CCCC1OC2CC3C4CCC5=CC(=O)C=CC5(C)C4C(O)CC3(C)C2(C(=O)O)O1 (stereo unspecified)	?	0.46µM	0	0	0	FLuc counter 3=0;A549 tox-2=0;Nrf2 ARE inh=1.3µM
O=C(O)CCSc1nnc(-c2ccc(Cl)cc2Cl)o1	0	0.058µM	?	0	0	FLuc counter 3=3µM;A549 tox-2=0;Nrf2 ARE inh=0.18µM
CCN(Cc1cccc(S(=O)(=O)O)c1)c1ccc(C(=C2C=CC(=[N+](CC)Cc3cccc(S(=O)(=O)O)c3)C=C2)c2ccc(O)cc2S(=O)(=O)O)cc1	-	-	-	-	-	FLuc counter 3=9.5µM;A549 tox-2=?;Nrf2 ARE inh=8.2µM
SMILES	ATXN viability	Nrf2 block	ATXN2 expr inh	A549 tox-1	Nrf2 ARE act	others
COC(=O)c1c(C)oc2ccc(N(C(=O)Oc3ccccc3)S(=O)(=O)c3ccc(C(C)(C)C)cc3)cc12	-	2.3µM	-	0	0	FLuc counter 3=0;A549 tox-2=0;Nrf2 ARE inh=5.2µM
CC(=O)c1cccc(NS(=O)(=O)c2ccc(N/C=C/C(=O)c3ccc(F)cc3)cc2)c1	0	?	0	?	0
Fc1ccccc1CNC(=S)NC1CCCCC1	0	0	0	0	0
Cc1c(C(=O)Nc2ccc3c(c2)OCCO3)sc2nc(-c3ccccc3)cn12	-	6.5µM	32µM	?	0	FLuc counter 3=?;A549 tox-2=0;Nrf2 ARE inh=21µM
CC[C@]12c3[nH]c4ccc(Cl)cc4c3CCN1C(=O)[C@@H](CC(=O)NCCC1=CCCCC1)C[C@@H]2C(=O)N1CCN(C(=O)c2ccco2)CC1	-	16.4µM	?	?	0
CCOc1ncccc1C(=O)NNC(=O)c1ccc(NS(=O)(=O)c2cccs2)cc1	0	0	0	0	2.5µM
Cc1cc(C)n(CC(=O)N2CCC(n3c(C(C)C)nc4cccnc43)CC2)n1	0	-	-	-	-
O=c1[nH]c(=O)n(C2OC(CO)C(O)C2O)cc1F (stereo unspecified)	?	?	0	?	0	FLuc counter 3=0;A549 tox-2=?;Nrf2 ARE inh=0.15µM
CCOC(=O)Cc1csc(NC(=O)/C=C/c2ccccc2Cl)n1	0	?	0	0	?
CCCC(=O)Nc1nc(-c2ccc3c(c2)CCN3S(C)(=O)=O)cs1	0	8.2µM	0	0	0	FLuc counter 3=?;A549 tox-2=0;Nrf2 ARE inh=?
CCOC(=O)c1cc(-c2ccccc2)sc1NC(=O)COC(=O)c1cccc(S(N)(=O)=O)c1	?	0	?	0	0
Cc1ccc(-n2c(-c3ccc(Br)cc3)c[n+]3c2CCc2ccc4cccnc4c2-3)cc1	14µM	2.9µM	5µM	0	0	FLuc counter 3=0;A549 tox-2=?;Nrf2 ARE inh=5.8µM
Cc1c(F)cc2c(=O)c(C(=O)O)cn3c2c1CCC3C (stereo unspecified)	0	-	0	-	-
CC(=O)Nc1cccc(Nc2nc3ccccc3n3c(C)nnc23)c1	0	?	0	0	0
COc1cc(-c2ccc3ncnc(NCc4nc(C)cs4)c3c2)cc(OC)c1OC	-	?	-	0	-
COc1cccc(-n2c(-c3ccco3)nc3c(cnn3-c3ccc(Cl)cc3)c2=O)c1	0	?	0	0	0
N#Cc1nc(NCCCCO)nc(Nc2ccccc2)n1	-	0	-	0	-
COc1ccc2c(/C=C/c3cc[n+](C)cc3)c[nH]c2c1	?	1.3µM	0	?	0	FLuc counter 3=0;A549 tox-2=?;Nrf2 ARE inh=1.6µM
Cc1cc(C)nc(-c2cccc3c2OC(CNC(=O)C2CCOC2)C3)n1 (stereo unspecified)	0	-	-	-	-
O=C(NC1CCCC1)c1ccc(CSc2nc3ccncc3n2Cc2ccc(F)cc2)cc1	?	?	?	0	0
CC1CC2C(C(O)CC3(C)C2CCC3(O)C(=O)CO)C2(C)C=CC(=O)C=C12 (stereo unspecified)	?	0.046µM	0	0	0	FLuc counter 3=0;A549 tox-2=0;Nrf2 ARE inh=0.041µM
NS(=O)(=O)c1ccc(CCNC(=O)c2ccc([N+](=O)[O-])s2)cc1	0	9.2µM	0	?	0
Cc1ccc(S(=O)(=O)N(Cc2ccccc2)c2ccccc2C(=O)NCc2ccco2)cc1	0	5.2µM	?	?	0	FLuc counter 3=0;A549 tox-2=0;Nrf2 ARE inh=0

Compound activity from PubChem BioAssay.
